Test results published in PubChem BioAssay AID1209 (Sanford-Burnham Center for Chemical Genomics, 2008).
Hit rate of the full screen: of about 190,000 compounds, about 810 (0.43%) were called active. This is one part of a sample in which actives are shown more often than they occur. A number with no mark means an inactive call. No stated cut-off is given here; in the data, active means inhibition above about 50%; inactive means the rest.

The compounds below were run against Mannose-6-phosphate isomerase (Homo sapiens) (UniProt P34949) (assay: MPI enzyme activity inhibition – biochemical, fluorescence intensity, coupled assay, primary screen (AID 1209;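 further: plate controls were DMSO vehicle for no effect and wells lacking substrate for full effect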)). Conditions: purified PMI enzyme, at 20 µM, stronger effect = higher value.
Chain of Mannose-6-phosphate isomerase (Homo sapiens) (P34949 whole entry, looked up): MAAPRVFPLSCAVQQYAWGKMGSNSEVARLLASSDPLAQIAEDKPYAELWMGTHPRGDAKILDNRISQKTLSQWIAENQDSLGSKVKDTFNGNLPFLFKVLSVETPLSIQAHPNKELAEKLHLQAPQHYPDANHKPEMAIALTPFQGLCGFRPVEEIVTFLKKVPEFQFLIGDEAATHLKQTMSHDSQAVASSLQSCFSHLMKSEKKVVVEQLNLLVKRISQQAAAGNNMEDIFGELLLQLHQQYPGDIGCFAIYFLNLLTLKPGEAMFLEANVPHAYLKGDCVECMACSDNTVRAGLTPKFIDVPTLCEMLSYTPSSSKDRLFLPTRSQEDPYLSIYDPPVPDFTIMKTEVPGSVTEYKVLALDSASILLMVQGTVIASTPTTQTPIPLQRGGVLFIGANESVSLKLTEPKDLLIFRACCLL

Compound	inhibition
CCOc1cc(C(C#N)N2CCOCC2)ccc1OC (stereo unspecified)	12%
COc1cc2nc(NC(=O)c3ccc(Cl)cc3)[nH]c(=O)c2cc1OC	25.5%
O=C(CSc1nnnn1-c1ccccc1)N1CCc2ccccc2C1	4%
CC1=CC(=O)C(C(C)C)=CC1=NC(=O)c1ccc(C)cc1	46.6%
CC(C)(C)N=C1C([N+](=O)[O-])=CC=C2C1=NC1(CCCCC1)N2O	76.2% (active)
Cc1cc(N2CCOCC2)nc2ccc(NC(=S)N3CCN(c4ccccc4)CC3)cc12	22.5%
O=c1c2ccccc2c2ccccc2c(=O)n1-c1ccccc1	3.9%
CCN(CC(=O)NCCc1ccc(S(N)(=O)=O)cc1)Cc1nc2cc(OC)c(OC)cc2c(=O)[nH]1	-4.3%
NCCc1ccc(O)c(O)c1	64.5% (active)
COc1ccc(N2CCC(CNC(=O)Nc3cccc(OC)c3)C2)cc1 (stereo unspecified)	70% (active)
CC(=O)N(Cc1ccc(Br)cc1)c1cccc(C)c1C	5.3%
CCCCCc1nc2sc3c(c2c(=O)n1N)CCC3	-5.8%
CC(C)CC(=O)Nc1cccc(NC(=O)CC(C)C)n1	-6.8%
O=C(O)CCCN=Cc1c(O)c2ccccc2oc1=O	3.2%
COc1cc(C)nc(N2CCC(C(N)=O)CC2)n1	-2.7%
O=[N+]([O-])c1cc2oc3c(c2c(C=NCc2ccccc2)c1O)CCCC3	6.3%
CC1CCCN(C(=S)SCC(=O)O)C1 (stereo unspecified)	0.8%
Cc1cccc(Oc2c([N+](=O)[O-])c(=O)n(C)c3ccccc23)c1	76% (active)
C=CCn1c(Cc2cccs2)nnc1SCC(=O)Nc1ccc(OC)c(OC)c1	5.9%
Cc1ccsc1/C=C1\CCc2ccccc2C1=O	25.2%
COc1ccc(/C=C(/NC(=O)c2ccccc2)C(=O)N/N=C/c2ccncc2)c(OC)c1	18.6%
CCn1c(Cc2ccccc2)nnc1SCC(=O)Nc1cc(C)on1	-6.5%
CCCc1cc(=O)[nH]c(SCc2ccccc2)n1	13.6%
O=c1[nH]c2cc3c(cc2cc1C(c1nnnn1CC1CCCO1)N1CCCC1)OCO3 (stereo unspecified)	-6.3%
COCCn1c(SCCN2CCCCC2)nc2ccccc2c1=O	3.5%
CN=c1scc(C)n1/N=C/c1ccc(O)cc1O	-4%

Compound	inhibition
O=[N+]([O-])c1ccc2c(c1)[nH]c(=S)n2-c1ccccc1	58.6% (active)
CC(=O)c1cccc(NC(=O)NNC(=O)CCC(=O)Nc2ccc(C)c(C)c2)c1	-12%
COc1ccc(-n2nc([N+](=O)[O-])c(=NCCc3ccccc3)n2O)cc1	10%
O=C(COc1ccc(C(=O)NCCc2ccccc2)cc1)Nc1ccccc1	9.8%
Cc1ccc(OCc2n[nH]c(=S)n2N)cc1C	1.5%
CCN(CC)S(=O)(=O)c1ccc(NC2c3ccccc3C(=O)N2CCN2CCOCC2)cc1 (stereo unspecified)	18.5%
COC(=O)[C@@]1(Cc2ccc(OC)cc2)[C@H]2c3cc(C(=O)N4CCCC4)n(Cc4ccc(C)o4)c3C[C@H]2CN1C(=O)c1ccccc1	9.2%
CC1=C(C(=O)Nc2ccccc2)C(c2cccc([N+](=O)[O-])c2)Nc2nc3ccccc3n21 (stereo unspecified)	6.9%
CCN1CCN(C(c2cccs2)C(C)NC(=O)CC(C)C)CC1 (stereo unspecified)	0.5%
Cc1sc(NC(=O)COc2ccccc2)c(C#N)c1-c1ccccc1	4.5%
O=C1CCNc2ccc(-c3ccccc3)cc21	3.1%
COc1ccc2cc(/C(C)=N/NC(=O)C3CC3)ccc2c1	-1.6%
CN(/N=C/c1ccc(Br)o1)C1=NS(=O)(=O)c2ccccc21	-7.5%
Cc1ccc(NC(=S)N(CCCN2CCC(C)CC2)Cc2ccco2)cc1C	-3.2%
CCC(c1c(C)n(C)n(-c2ccccc2)c1=O)c1c(C)n(C)n(-c2ccccc2)c1=O	-4.4%
Cc1cc(C)cc(NC(=S)Nc2cccc3cnccc23)c1	66.2% (active)
COCCNC(=S)Nc1cc(S(=O)(=O)N2CCOCC2)ccc1N1CCCCC1	63.1% (active)
Fc1ccc(NC(=S)Nc2ccc3nccnc3c2)cc1	56.3% (active)
O=c1[nH]c2ccccc2n2cnnc12	-5.1%
Nc1cc(C(=O)OCC(=O)NCc2ccco2)ccc1Cl	-6.8%
O=c1[nH]cnc2c1sc(=S)n2-c1ccccc1	50.7% (active)
O=C(NCCN1CCOCC1)NC1(C(F)(F)F)Oc2ccc(Cl)cc2O1 (stereo unspecified)	60.2% (active)
Cc1cccc(NC(=O)N(C)Cc2cccs2)c1	0.5%
COc1ccccc1CNC(=O)c1cc2c(s1)CS(=O)(=O)C2	2.6%
O=C(/C=C/Sc1ccccc1)c1ccc(Cl)cc1	-10%
CCOC(=O)Cc1csc(NC(=O)C(C)(C)CC)n1	-7.2%

Compound	inhibition
Cc1ccc(-n2c(N)c(C(=O)N3CCN(C)CC3)sc2=S)cc1	2.7%
COc1ccc(N=C2SCC(=O)N2Cc2ccccc2)cc1	-10.8%
COc1ccc2c(c1)-c1nc(NC(=O)c3ccco3)sc1CC2	23.9%
COc1ccc2c(c1O)-c1ccccc1CCN(C)C2	-0.5%
O=C(CSC(=S)N1CCCC1)c1cc(Br)cc(Br)c1O	33.3%
O=c1[nH]c2ccc(Cl)cc2c(-c2ccccc2)c1SC(=S)N1CCCCC1	0.2%
COc1ccc(C2=Nn3c(nnc3-c3ccco3)SC2)cc1	-15.3%
CN(Cc1ccccc1)C(=S)Nc1cccnc1	0.8%
Cc1ccc(NC(=O)CSc2nnc(-c3ccncc3)n2C)cc1S(=O)(=O)N1CCOCC1	-7.6%
FC(F)Oc1cccc(NC(=S)N2CCN(c3ccccn3)CC2)c1	65.6% (active)
O=C(N/N=C\c1ccc(-c2ccccc2[N+](=O)[O-])o1)C1COc2cc3ccccc3cc2O1 (stereo unspecified)	70.2% (active)
CCOC(=O)c1nn(-c2ccc(F)cc2)c(=O)c2c(N)scc12	40.7%
CN=c1scc(-c2ccccc2F)n1/N=C/c1ccc[nH]1	-16.2%
CCN(CC)S(=O)(=O)c1ccc(C(=O)NCc2n[nH]c(=S)n2Cc2ccccc2)cc1	10.2%
Cc1cc([N+](=O)[O-])nn1CC(=O)Nc1sc2c(c1C(N)=O)CCCC2	10.8%
COc1ccc(CNC(=O)C(c2ccco2)N(C(=O)CNS(=O)(=O)c2ccccc2)c2ccccc2C)cc1 (stereo unspecified)	14%
COc1ccc(NC(=S)Nc2ccc3nccnc3c2)cc1	83.8% (active)
Cc1ncc(CO)c(/C=N/NC(=O)c2ccc(Br)cc2)c1O	15.7%
Cc1c(Cc2ccc3c(c2)OCO3)sc(NC(=O)c2ccc3ccccc3c2)c1C(N)=O	43.1%
OCCNCc1cc(Br)ccc1OCc1ccc(Cl)cc1	10.8%
COC(=O)c1ccc(NC(=O)CSc2n[nH]c(-c3ccncc3)n2)cc1	11.1%
CC(=O)Nc1ccc(S(=O)(=O)NNC(=O)COc2ccc(C)cc2)cc1	0.9%
CCOC(=O)c1sc(NC(=O)CSc2nc(C)cc(C)n2)c(C#N)c1C	4.2%
O=C(NCCc1ccccc1)c1ccccc1NC(=O)C1CC=CCC1C(=O)O (stereo unspecified)	5.2%
COc1ccc(CC(=O)Nc2ccc(S(=O)(=O)NCC3CCCO3)cc2)cc1 (stereo unspecified)	2.9%
CCOC(=O)C1CCN(CC(O)COCc2cccs2)CC1 (stereo unspecified)	-1.6%

Compound	inhibition
Cc1cc(C)c(C(=O)COC(=O)Cn2cnnn2)cc1C	-10.7%
COc1ccc(-c2nn[nH]n2)cc1OC	-5%
CC(=O)N1c2ccccc2C2(O)N=C(C)SC12 (stereo unspecified)	60.3% (active)
Cc1cccc(NC(=O)c2ccc(NCC3CCCO3)c([N+](=O)[O-])c2)c1 (stereo unspecified)	2%
O=C(Cn1cnc2ccccc2c1=O)NCCC(=O)Nc1ccc2c(c1)OCO2	-1.6%
CC(NC(=O)C(=O)N/N=C\c1cccc([N+](=O)[O-])c1)c1ccccc1 (stereo unspecified)	10.5%
COc1ccc(C2=C(N)c3ccccc3C2=O)cc1	3.9%
CCOC(=O)c1c(C)oc2c1c(C(c1ccccc1)N1CCOCC1)c(O)c1ccccc12 (stereo unspecified)	37%
N#CC(c1cccc(Cl)c1)c1ncc(C(F)(F)F)cc1Cl (stereo unspecified)	9.9%
CC(C)N(CC#CC(O)(c1ccccc1)c1ccccc1)CCO	-9.6%
Nc1nc(-c2ccccc2)c(-c2ccccc2)s1	-1.1%
CCc1c(C)nc2ncnn2c1NC1CCCc2ccccc21 (stereo unspecified)	15%
CN1CCC(N(C)C(=O)/C=C/c2cn(-c3ccccc3)nc2-c2cccs2)CC1	-5.9%
Cc1cc(C(=O)NNC(=S)Nc2ccccc2C)cs1	70.7% (active)
CNC(=S)Nc1ccc(OC)c(OC)c1	7.4%
CCOC(=O)c1c(C)oc2ccc(O)cc12	8.3%
N#Cc1c2ccc(OCC(N)=O)cc2n2ccccc12	65.3% (active)
COC(=O)C1=NN(c2ccccc2)C2(S1)SC(C(C)=O)=C(C)N2c1ccccc1 (stereo unspecified)	9.2%
O=C(CSCC(=O)N1CCOCC1)Nc1ccccc1	-11.1%
CCCCCCn1c(=O)[nH]c2nc3cc(N)c(C)cc3nc2c1=O	35.2%
Cc1cc(C)c(C#N)c(SCc2[nH]nc3c2C(c2ccc(F)cc2)C(C#N)=C(N)O3)n1 (stereo unspecified)	12.8%
S=c1[nH]nc(C2COc3ccccc3O2)o1 (stereo unspecified)	-16.3%
CNC[C@H](O)c1ccc(O)c(O)c1	63.2% (active)
